Shown are actives, neighbours in structure and some others; about 3% of the full set was active somewhere.
Peg3 prom inh – Peg3 promoter-driven luciferase inhibitors, primary screen, cell-based, HeLa, luciferase luminescence; HeLa PEG-Prom luciferase reporter, overnight; inhibition, % at 20 µM; hit rate 1.7% among 360,000; AID 588405, 2011;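 active means inhibition of at least 50% at 20 µM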
ABHD5-PLIN5 inh – ABHD5-PLIN5 interaction inhibitors, primary screen, cell lysate, split luciferase complementation, luminescence | Perilipin-5 (Homo sapiens) + 1-acylglycerol-3-phosphate O-acyltransferase ABHD5 (Homo … | Split G. princeps luciferase complementation, 4 h | inhibition, % at 4 µM | hit rate 0.78% among 360,000 | AID 602281, 2012;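 active means inhibition above the mean inhibition across every tested compound plus 3 SD, cut at about 22% in these data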;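 further: 0% = DMSO only wells and the 100% control is not disclosed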
Target sequence (Q00G26 whole entry, looked up): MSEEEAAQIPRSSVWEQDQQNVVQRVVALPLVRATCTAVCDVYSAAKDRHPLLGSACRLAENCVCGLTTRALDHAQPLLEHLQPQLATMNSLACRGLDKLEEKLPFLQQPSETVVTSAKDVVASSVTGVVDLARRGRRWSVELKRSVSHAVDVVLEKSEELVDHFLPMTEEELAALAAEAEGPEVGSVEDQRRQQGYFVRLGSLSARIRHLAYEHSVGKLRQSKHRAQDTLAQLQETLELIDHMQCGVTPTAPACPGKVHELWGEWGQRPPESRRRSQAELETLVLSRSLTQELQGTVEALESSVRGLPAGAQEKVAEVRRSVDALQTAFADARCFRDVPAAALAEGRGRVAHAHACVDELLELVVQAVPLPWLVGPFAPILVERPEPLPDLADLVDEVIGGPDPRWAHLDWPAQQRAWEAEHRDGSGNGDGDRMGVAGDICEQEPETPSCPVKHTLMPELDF
Target sequence (Q8WTS1 whole entry, looked up): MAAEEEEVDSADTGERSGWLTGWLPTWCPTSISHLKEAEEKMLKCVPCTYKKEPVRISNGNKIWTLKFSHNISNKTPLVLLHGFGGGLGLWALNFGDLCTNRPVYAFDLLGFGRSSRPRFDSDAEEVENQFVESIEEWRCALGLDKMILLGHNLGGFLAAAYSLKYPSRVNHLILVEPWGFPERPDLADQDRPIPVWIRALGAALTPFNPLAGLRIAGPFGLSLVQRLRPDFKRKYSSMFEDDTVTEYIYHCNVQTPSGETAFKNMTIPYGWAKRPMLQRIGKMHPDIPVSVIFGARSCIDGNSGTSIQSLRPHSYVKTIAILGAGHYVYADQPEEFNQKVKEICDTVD
CF NFkB block – inhibitors of PAF-induced NF-kB signaling, primary screen, cell-based, GFP fluorescence, uHTS. KKLEB NF-kB-GFP reporter, GFP fluorescence overnight. inhibition, % at 5 µM. hit rate 0.86% among 360,000. AID 588850, 2011;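 active means at least 50% inhibition at 5 µM, scaled per plate between neutral and stimulator controls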;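 further: PAF is a Pseudomonas aeruginosa culture filtrate used as stimulus; plate controls were PAF-stimulated DMSO wells for no effect and unstimulated DMSO wells for full effect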
KKLEB cytotox – cytotoxicity in KKLEB CF airway cells, primary screen, cytotoxicity control for CF NF-kB inhibitor project, cell-based, uHTS, fluorescence assay plates | hit rate 0.36% among 360,000 | KKLEB CF airway cells viability, ATPlite luminescence, overnight; active compounds read low; cells stimulated with P. aeruginosa culture filtrate | activity change (cytotoxicity), % at 5 µM;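 active means corrected activity change at or below -50% at 5 µM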
HIF-2a inh – HIF-2a reporter inhibitors, primary screen, luminescence, 786-0 RCC cells; 786-0 RCC cells HIF-2a reporter, luciferase luminescence, overnight; inhibition, % at 18.8 µM; hit rate 0.72% among 360,000; AID 624352, 2012;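 active means inhibition of the luminescence signal of 40% or more relative to plate controls, in a single-dose primary screen at 18.75 µM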
MITF TRPM1 inh – inhibitors of MITF-dependent TRPM1 promoter reporter, primary screen, cell-based, SK-MEL-5, single point, luciferase; hit rate 0.83% among 330,000; inhibition, % at 12.5 µM; SK-MEL-5 TRPM1 promoter luciferase, 24 h;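 active means mean inhibition across replicates of 60% or more, whatever share of single replicates reaches that level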
Numbers without * were called inactive.

`CCN1CCN(c2cc(C(C)(C)C)nc3c(-c4ccccc4)c(C)nn23)CC1` gave Peg3 prom inh 51*, ABHD5-PLIN5 inh 14, CF NFkB block -7, KKLEB cytotox -1, HIF-2a inh -8 and MITF TRPM1 inh -18.
For CC1=C(C(=O)Nc2ccc(C)cc2C)C(c2cccc(Cl)c2)n2nc(C(=O)OC(C)C)nc2N1 (stereo unspecified) the results were Peg3 prom inh 40, ABHD5-PLIN5 inh 1, CF NFkB block -3, KKLEB cytotox 3, HIF-2a inh 11 and MITF TRPM1 inh 5.
`Cc1ccc(Nc2c(-c3ccccn3)nc3cccc(C)n23)cc1` gave Peg3 prom inh 35, ABHD5-PLIN5 inh 3, CF NFkB block 24, KKLEB cytotox -35, HIF-2a inh 29 and MITF TRPM1 inh 71*.
Cc1cc(C(=O)CSc2nc3ccccc3[nH]2)c(C)n1CC1CCCO1 (stereo unspecified) was read as Peg3 prom inh 102*, ABHD5-PLIN5 inh -4, CF NFkB block 14, KKLEB cytotox -28, HIF-2a inh -56 and MITF TRPM1 inh 28.
Screening CN(Cc1ccccc1)C(=O)c1cccc(NC(=O)Cc2ccc(NC(=O)C3CCN(C(=O)C4CC4)CC3)cc2)c1 returned Peg3 prom inh -7, ABHD5-PLIN5 inh 15, CF NFkB block 16, KKLEB cytotox 10, HIF-2a inh 4 and MITF TRPM1 inh -8.
Screening CCNC(=O)C1(C)CCN(C(=O)c2ccc3snnc3c2)C1 (stereo unspecified) returned Peg3 prom inh -5, ABHD5-PLIN5 inh 10, CF NFkB block -14, KKLEB cytotox 10 and HIF-2a inh 7.
Screening C[C@H]1CN([C@@H](C)CO)C(=O)CCCn2nncc2CO[C@H]1CN(C)S(=O)(=O)c1ccc(-n2cccn2)cc1 returned Peg3 prom inh -1, ABHD5-PLIN5 inh -4, CF NFkB block -38, KKLEB cytotox 18 and HIF-2a inh 4.
For CCOC(=O)c1c(-c2ccc(C)o2)csc1NC(=O)CN1CCCCC1 the results were Peg3 prom inh 27, ABHD5-PLIN5 inh -13, CF NFkB block 14, KKLEB cytotox -24, HIF-2a inh 22 and MITF TRPM1 inh -4.
`CN1OC[C@@H]2CN(C(=S)NCCc3ccccc3)[C@H](c3ccc(N4CCCCC4)cc3)C[C@@H]21` gave Peg3 prom inh 16, ABHD5-PLIN5 inh -6, CF NFkB block -12, KKLEB cytotox 19 and HIF-2a inh 3.
Screening O=C(O)c1ccc(Sc2nnnn2-c2ccccc2)c([N+](=O)[O-])c1 returned Peg3 prom inh -2, ABHD5-PLIN5 inh 5, CF NFkB block 4, KKLEB cytotox -8, HIF-2a inh 9 and MITF TRPM1 inh 2.
O=C(CN(c1ccc(Br)cc1)S(=O)(=O)c1ccc(Cl)c([N+](=O)[O-])c1)NCCc1ccccc1 was read as Peg3 prom inh 65*, ABHD5-PLIN5 inh -5, CF NFkB block -27, KKLEB cytotox -8, HIF-2a inh 20 and MITF TRPM1 inh 48.
Screening CCCCCCCCC1=NCCc2c1[nH]c1ccccc21 returned Peg3 prom inh 91*, ABHD5-PLIN5 inh -2, CF NFkB block -4, KKLEB cytotox -4, HIF-2a inh 9 and MITF TRPM1 inh 6.
`COc1ccc2c(c1)c(C(=O)O)c(C)n2-c1ccccc1` gave Peg3 prom inh 6, ABHD5-PLIN5 inh 0, CF NFkB block 1, KKLEB cytotox -1, HIF-2a inh 4 and MITF TRPM1 inh -4.
CC(C)=CCc1c(O)ccc2c1OC(c1ccc(O)c(O)c1)CC2=O (stereo unspecified) was read as Peg3 prom inh 35, ABHD5-PLIN5 inh -2, CF NFkB block 34, KKLEB cytotox -3, HIF-2a inh 12 and MITF TRPM1 inh 71*.
Screening Cc1ccc(/C=C2/SC(=S)N(CCCC(=O)Nc3cc([N+](=O)[O-])ccc3O)C2=O)cc1 returned Peg3 prom inh 10, ABHD5-PLIN5 inh 2, CF NFkB block 8, KKLEB cytotox -12, HIF-2a inh 65* and MITF TRPM1 inh 14.
`C=CCNC(=O)/C(C#N)=C/c1c(N(Cc2ccccc2)Cc2ccccc2)nc2ccccn2c1=O` gave Peg3 prom inh 50*, ABHD5-PLIN5 inh 4, CF NFkB block 18, KKLEB cytotox 3, HIF-2a inh 26 and MITF TRPM1 inh 10.
Cc1cc(OCCn2cncn2)ccc1[N+](=O)[O-] was read as Peg3 prom inh -7, ABHD5-PLIN5 inh 9, CF NFkB block 18, KKLEB cytotox -4, HIF-2a inh 13 and MITF TRPM1 inh -3.
Screening Cc1ccc(C(=O)CCS(=O)(=O)c2ccc(F)cc2)cc1 returned Peg3 prom inh 60*, ABHD5-PLIN5 inh 2, CF NFkB block 32, KKLEB cytotox -11, HIF-2a inh 7 and MITF TRPM1 inh -4.
For O=C(O)Cc1ccc(C(=O)c2ccccc2)s1 the results were Peg3 prom inh 8, ABHD5-PLIN5 inh 2, CF NFkB block -2, KKLEB cytotox 7, HIF-2a inh 10 and MITF TRPM1 inh -10.
For CN(C)CCN=Cc1c(O)n(Cc2ccccc2)c(=O)c2ccccc12 the results were Peg3 prom inh 7, ABHD5-PLIN5 inh 3, CF NFkB block 8, KKLEB cytotox -8, HIF-2a inh 5 and MITF TRPM1 inh -1.
For O=C1c2cc(Cl)ccc2-c2c(O)cc(Cl)cc21 the results were Peg3 prom inh 75*, ABHD5-PLIN5 inh 12, CF NFkB block 5, KKLEB cytotox -21, HIF-2a inh -79 and MITF TRPM1 inh 10.
Screening COc1ccc(S(=O)(=O)N(CC(=O)NN=C2CCN(C)CC2)c2cc(Cl)ccc2OC)cc1OC returned Peg3 prom inh -1, ABHD5-PLIN5 inh 1, CF NFkB block 13, KKLEB cytotox 11, HIF-2a inh 11 and MITF TRPM1 inh -4.
For CC(NC(=O)/C(C#N)=C/c1ccc([N+](=O)[O-])o1)c1ccccc1 (stereo unspecified) the results were Peg3 prom inh 103*, ABHD5-PLIN5 inh 29*, CF NFkB block -52, KKLEB cytotox 18, HIF-2a inh 78* and MITF TRPM1 inh 58.
Screening COc1cc(OC)cc(C(=O)N[C@H](C(=O)NCc2ccccc2)C(C)C)c1 returned Peg3 prom inh 18, ABHD5-PLIN5 inh 2, CF NFkB block 4, KKLEB cytotox 1, HIF-2a inh 19 and MITF TRPM1 inh -1.
Nc1nc(NCCCN2CCOCC2)nc(Nc2cccc(Cl)c2)c1[N+](=O)[O-] was read as Peg3 prom inh 32, ABHD5-PLIN5 inh 3, CF NFkB block -15, KKLEB cytotox -14, HIF-2a inh 1 and MITF TRPM1 inh -41.
For O=C1/C(=N\S(=O)(=O)c2cccs2)C([n+]2ccccc2)=C([O-])c2ccccc21 the results were Peg3 prom inh 35, ABHD5-PLIN5 inh 1, CF NFkB block 68*, KKLEB cytotox 0, HIF-2a inh 44* and MITF TRPM1 inh 104*.

Compound activity as filed in PubChem BioAssay.
